This note sets out measurements from PubChem BioAssay (Tox21).

Inconclusive results are not listed. Values without a mark were called inactive. Calls of active or inactive are those of the source. Unless noted, the call rests on the fitted dose curve; in most records, active means well fitted curve in the direction sought with a large enough effect in the repeat runs; inconclusive means weak or mixed curves; inactive means no such curve, though single readings can be large; an effect the other way counts as inactive or inconclusive.

The nature of assay [1]: qHTS assay to identify small molecule agonists of the RXR signaling pathway - cell viability counter screen (AID 1159529). Further: series mostly up to about 77 µM; nearly all actives have a fitted effect of over 50% in size. The method in brief:
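Luminescence from CellTiter-Glo (30 min, RT) measured viability in the same wells as the beta-lactamase reporter readout. Cells: GeneBLAzer RXR-alpha HEK 293T, 2% charcoal-stripped FBS. Compound exposure 16 hr, 37 C.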

Assay [2] in a line: qHTS assay to identify small molecule antagonists of the retinoid acid receptor (RAR) signaling pathway - cell viability counter screen (AID 1159551). Further: nearly all actives have a fitted effect of over 35% in size. The method in brief:
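Cytotoxicity counter screen in C3RL4 cells: 6 h compound exposure with 1 uM retinol (final), viability from cellular ATP by luminescence.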
(qHTS replaces the single test concentration by a dilution series.)

Assay [3] in a line: qHTS assay to identify small molecule antagonists of the retinoic acid receptor (RAR) signaling pathway (AID 1159552; further: nearly all actives have a fitted effect of over 50% in size). The method in brief: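 Luminescence from a RARE luciferase reporter in C3RL4 cells served as read-out. Cells received compounds together with 1 uM final retinol and incubated 6 hr at 37 C before detection reagent was added for 30 min at room temperature.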
Assay [4] in a line: qHTS assay to identify small molecule antagonists of the estrogen related receptor (ERR) signaling pathway from Tox21 library - cell viability counter screen (AID 1224834). Further: nearly all actives have a fitted effect of over 30% in size. The method in brief: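 Cytotoxicity of test substances is gauged in the same ERR cells used for the antagonist screen, after 17.5 h of compound treatment at 37 C, by CellTiter-Fluor fluorescence measured after 30 min.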

Assay [5] addresses Luciferin 4-monooxygenase (Photinus pyralis) (UniProt P08659). In words: qHTS assay to identify small molecule inhibitors of firefly luciferase (AID 1224835). Further: nearly all actives have a fitted effect of over 25% in size. Further: potency means the concentration at half of the fitted maximal effect. In a few lines:
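Biochemical qHTS: compounds run as interplate titrations against purified firefly enzyme, with D-luciferin and ATP each at its KM concentration. Light output recorded by CCD imaging.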

A short description of assay [6]: qHTS assay to identify small molecule agonists of the constitutive androstane receptor (CAR) signaling pathway - cell viability counter screen (AID 1224836). Further: series mostly up to about 92 µM; nearly all actives have a fitted effect of over 45% in size. The method in brief: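 Viability read-out: CellTiter-Fluor fluorescence after 23 h compound exposure at 37 C/5% CO2 in double-stable HepG2-CYP2B6-hCAR cells, with PK11195 present at 0.75 uM final; compounds tested in 15-point titration.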

A short description of assay [7]: qHTS assay to identify small molecule antagonists of the constitutive androstane receptor (CAR) signaling pathway - cell viability counter screen (AID 1224837). Further: series mostly up to about 92 µM; nearly all actives have a fitted effect of over 45% in size. In a few lines:
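Multiplexed cytotoxicity read-out for the CAR antagonist screen: double-stable HepG2-CYP2B6-hCAR cells co-treated with 50 nM CITCO (final) and compound over 15 concentrations, incubated 23 hr, then assessed by CellTiter-Fluor fluorescence.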

Assay [8] addresses Nuclear receptor subfamily 1 group I member 3 (Homo sapiens) (UniProt Q14994). In words: qHTS assay to identify small molecule antagonists of the constitutive androstane receptor (CAR) signaling pathway (AID 1224838). Further: nearly all actives have a fitted effect of over 40% in size. The method in brief: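 Compounds were titrated across 15 concentrations onto HepG2 cells double-stably expressing hCAR and a CYP2B6-2.2kb reporter, together with 50 nM CITCO (final). After 24 h at 37 C, luciferase activity was measured by luminescence.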

Assay [9] shares this target. Nature of the assay: qHTS assay to identify small molecule agonists of the constitutive androstane receptor (CAR) signaling pathway (AID 1224839). Further: series mostly up to about 92 µM; nearly all actives have a fitted effect of over 15% in size. In a few lines:
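Luminescence read-out (ONE-Glo, 30 min, room temperature) from double-stable HepG2-CYP2B6-hCAR cells exposed 24 h to 15-point compound series in presence of 0.75 uM PK11195 final.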

Assay [10] can be described thus: qHTS assay to identify small molecule antagonists of the estrogen related receptor signaling pathway with the pleiotropic PPARgamma coactivator (PGC) from Tox21 10K library - cell viability counter screen (AID 1224840; active means well fitted cell-killing curve with a large enough effect in the repeat runs, not every such curve was filed as active; further: nearly all actives have a fitted effect of over 40% in size). The method in brief: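 Step one, plate 2,000 PGC/ERR cells per well; step two, incubate 6 h at 37 C/5% CO2; step three, pin-transfer compounds; step four, incubate 17.5 h; step five, add CellTiter-Fluor and read fluorescence after 30 min.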

Assay [11] can be described thus: qHTS assay to identify small molecule antagonists of the estrogen related receptor signaling pathway with the pleiotropic PPARgamma coactivator (PGC) from Tox21 10K library (AID 1224841; call rule not given here; further: series mostly up to about 92 µM; actives are mostly falling curves and most rising ones were filed inactive; nearly all actives have a fitted effect of over 50% in size). In a few lines:
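Antagonism in this quantitative HTS is taken from loss of luciferase signal in PGC/ERR cells. Cells (2,000/well) are treated with compounds in DMSO after a 6 h settling period and read by One-Glo luminescence after 18 h.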

The nature of assay [12]: qHTS assay to identify small molecule agonists of the estrogen related receptor signaling pathway with the pleiotropic PPARgamma coactivator (PGC) from Tox21 10K library (AID 1224842). Further: nearly all actives have a fitted effect of over 15% in size. The method in brief: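 PGC/ERR reporter cell line, 2,000 cells per well, incubated 6 h at 37 C before 23 nL compound in DMSO was added. After 18 h at 37 C, One-Glo luminescence read following 30 min at room temperature.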

A short description of assay [13]: qHTS assay to identify small molecule agonists of the retinoic acid receptor (RAR) signaling pathway (AID 1159553). In a few lines: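 Agonist activity was scored in C3RL4 cells bearing a retinoic acid response element luciferase construct. Cells were treated with compounds for 6 hr at 37 C, and luciferase signal was measured as luminescence.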
Assay [14] is described as follows: qHTS assay to identify small molecule antagonists of the estrogen related receptor (ERR) signaling pathway - cell viability counter screen (AID 1224818). Further: series mostly up to about 46 µM. The method in brief:
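Cells carrying the ERR pathway reporter were seeded and incubated for 6 hours before compound addition. After a 17.5-hour exposure at 37 C, live-cell protease activity was measured by CellTiter-Fluor fluorescence following 30 minutes of incubation.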

Assay [15] in a line: qHTS assay to identify small molecule antagonists of the estrogen related receptor (ERR) signaling pathway (AID 1224819;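 further: luminescence from an ERR-driven luciferase reporter measured with One-Glo reagent; series mostly up to about 46 µM; nearly all actives have a fitted effect of over 50% in size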). In a few lines: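 Compounds dissolved in DMSO were pin-transferred onto ERR cells that had been plated 6 h earlier, and cells were then incubated 18 h at 37 C; signal was luciferase luminescence via One-Glo.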
Assay [16] can be described thus: qHTS assay to identify small molecule agonists of the estrogen related receptor (ERR) signaling pathway (AID 1224820). The method in brief:
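Quantitative HTS of the LOPAC library used NTP ERR reporter cells treated 18 h at 37 C. Signal is luminescence after One-Glo addition and a 30 min room-temperature incubation.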

Assay [17] concerns estrogen-related receptor alpha (ERRalpha) with PGC-1alpha coactivator, human. Nature of the assay: qHTS assay to identify small molecule antagonists of the estrogen related receptor signaling pathway with the pleiotropic PPARgamma coactivator (PGC) (AID 1224821; calls by dose curve). The method in brief:
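Quantitative HTS for antagonism: PGC/ERR cells received compounds after 6 h attachment and were incubated 18 h at 37 C, with luminescence (One-Glo) as the endpoint.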

Assay [18] can be described thus: qHTS assay to identify small molecule antagonists of the estrogen related receptor signaling pathway with the pleiotropic PPARgamma coactivator (PGC) cell viability counter screen (AID 1224822; further: series mostly up to about 46 µM). The method in brief:
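Seed PGC/ERR cells (2,000/well); incubate 6 h at 37 C/5% CO2; pin-transfer compounds in DMSO; incubate 17.5 h at 37 C; add CellTiter-Fluor; after 30 min read fluorescence.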

Assay [19] is described as follows: qHTS assay to identify small molecule agonists of the estrogen related receptor signaling pathway with the pleiotropic PPARgamma coactivator (PGC) (AID 1224823). In a few lines: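 Cell-based luciferase assay in the NTP-supplied PGC/ERR line, 2,000 cells/well; 18 h compound exposure at 37 C, luminescence after One-Glo.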

Luciferin 4-monooxygenase (Photinus pyralis), sequence (P08659 whole entry, looked up): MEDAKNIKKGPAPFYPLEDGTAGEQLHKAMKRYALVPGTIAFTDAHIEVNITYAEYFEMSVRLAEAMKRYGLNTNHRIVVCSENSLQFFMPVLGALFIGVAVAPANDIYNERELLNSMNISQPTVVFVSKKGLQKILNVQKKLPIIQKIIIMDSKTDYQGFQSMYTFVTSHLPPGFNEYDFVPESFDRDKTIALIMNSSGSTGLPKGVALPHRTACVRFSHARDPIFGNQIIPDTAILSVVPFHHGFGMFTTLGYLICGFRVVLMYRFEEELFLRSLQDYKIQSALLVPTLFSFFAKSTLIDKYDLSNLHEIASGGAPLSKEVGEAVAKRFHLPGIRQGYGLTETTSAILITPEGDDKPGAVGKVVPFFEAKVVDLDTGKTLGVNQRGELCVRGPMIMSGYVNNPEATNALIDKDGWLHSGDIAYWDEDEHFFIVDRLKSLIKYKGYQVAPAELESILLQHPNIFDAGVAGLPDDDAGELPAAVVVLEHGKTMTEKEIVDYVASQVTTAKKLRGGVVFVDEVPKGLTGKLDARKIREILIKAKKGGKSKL
Nuclear receptor subfamily 1 group I member 3 (Homo sapiens), sequence (Q14994 whole entry, looked up): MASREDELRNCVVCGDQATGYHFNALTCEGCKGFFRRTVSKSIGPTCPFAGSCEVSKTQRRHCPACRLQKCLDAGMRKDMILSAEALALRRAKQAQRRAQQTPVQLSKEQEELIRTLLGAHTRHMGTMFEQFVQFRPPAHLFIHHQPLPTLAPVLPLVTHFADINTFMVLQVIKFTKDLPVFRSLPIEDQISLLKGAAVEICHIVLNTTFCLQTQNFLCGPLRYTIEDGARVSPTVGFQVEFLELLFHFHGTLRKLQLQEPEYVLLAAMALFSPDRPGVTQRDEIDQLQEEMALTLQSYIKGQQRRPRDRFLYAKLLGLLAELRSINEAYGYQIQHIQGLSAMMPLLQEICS

As to `COc1cc(C)c(Cc2cnc(N)nc2N)cc1OC`, the Potency entry in [1], in assay [4], in assay [5], in assay [6], in [7] and in assay [8] was “inactive” throughout. In addition, the Potency result in assay [9], in assay [10], in [11] and in assay [12] was “inactive” in each case. In addition, the compound was called inactive in assay [2] and in assay [3].
For `CCC(C)C1N=C(C)C(C)S1` (stereo not given), the Potency result in assay [1], in assay [13], in [4], in assay [5], in [6] and in [7] was “inactive” in each case. For the same compound, the Potency entry in assay [11] and in assay [12] was “inactive” each time. Further, the result in assay [2] and in assay [3] was inactive.
In the case of `C=C(C)C(=O)OCCCCCCCCCCOC(=O)C(=C)C`, the Potency result in assay [1], in [4], in assay [5], in [6], in assay [7] and in assay [8] was “inactive” each time. In addition, the Potency result in [9], in assay [10], in [11] and in assay [12] was “inactive” each time. The call in [2] and in assay [3] was inactive.
As for `C/C(=C(\CCO)SS/C(CCO)=C(\C)N(C=O)Cc1cnc(C)nc1N)N(C=O)Cc1cnc(C)nc1N`, the Potency result in assay [1], in assay [13], in [4], in assay [5], in [6] and in [7] was “inactive” each time. The Potency result in assay [10] and in assay [11] was “inactive” throughout. For the same compound, the compound was classed as inactive in assay [2] and in [3].
As for `O=C1c2ccccc2C(=O)c2c1ccc(O)c2O`, the Potency result in assay [1], in [13], in assay [6], in [7], in assay [8] and in assay [9] was “inactive” in each case. The Potency result in assay [10] is “inactive”. Also, the compound was called inactive in assay [2] and in assay [3]. Further, in assay [5], the Potency is 34.7 µM (active).
Take `CCC[Si](OC)(OC)OC`: the Potency entry in assay [1], in [13], in assay [4], in [5], in assay [6] and in assay [7] was “inactive” each time. In addition, the Potency entry in [10], in assay [11] and in assay [12] was “inactive” throughout. Moreover, the result in [2] and in [3] was inactive.
As for `Cc1ccccc1CCO`, the Potency entry in [1], in assay [13], in [4], in assay [5], in assay [6] and in assay [7] was “inactive” each time. For the same compound, the Potency entry in assay [10], in assay [11] and in [12] was “inactive” throughout. Also, the compound was classed as inactive in assay [2] and in [3].
In the case of `CC(C)CCCCCOC(=O)CS`, the Potency entry in assay [1], in assay [4], in assay [5], in [6], in assay [7] and in assay [8] was “inactive” throughout. The Potency result in assay [9] and in assay [10] was “inactive” each time. For the same compound, the result in assay [2] and in assay [3] was inactive.
Turning to `CC(=O)Nc1cccc(N)c1`, the Potency result in assay [1], in assay [13], in [4], in [5], in assay [6] and in assay [7] was “inactive” each time. In addition, the Potency result in assay [10] and in assay [11] was “inactive” throughout. Besides, the compound was classed as inactive in assay [2] and in assay [3].
On to `CCC(C)CCCC(C)(C)O` (stereo not given), for which the Potency result in [1], in [13], in [4], in [5], in [6] and in [7] was “inactive” each time. Also, the outcome in assay [2] was inactive.
As for `O=C(O)c1cccnc1Nc1cccc(C(F)(F)F)c1`, the Potency result in [1], in assay [15], in assay [4], in assay [6], in assay [7] and in assay [8] was “inactive” throughout. Further, the Potency entry in [10], in assay [11] and in assay [12] was “inactive” in each case. Also, the result in [2], in assay [3], in assay [14], in assay [16], in assay [17] and in assay [18] was inactive. In addition, in assay [19], the compound was called inactive. Further, the Potency in assay [5] was 19.5 µM (active).
